# From PubChem
# D1 PAM = human D1 dopamine receptor positive modulation; P21728; HEK293 TREx D1 cells, calcium flux, dopamine EC20 potentiation; potentiation, % at 10 µM; hit rate 0.036% among 360,000; AID 504651; in the data active = potentiation above about 30%
# Target sequence (P21728 whole entry, looked up): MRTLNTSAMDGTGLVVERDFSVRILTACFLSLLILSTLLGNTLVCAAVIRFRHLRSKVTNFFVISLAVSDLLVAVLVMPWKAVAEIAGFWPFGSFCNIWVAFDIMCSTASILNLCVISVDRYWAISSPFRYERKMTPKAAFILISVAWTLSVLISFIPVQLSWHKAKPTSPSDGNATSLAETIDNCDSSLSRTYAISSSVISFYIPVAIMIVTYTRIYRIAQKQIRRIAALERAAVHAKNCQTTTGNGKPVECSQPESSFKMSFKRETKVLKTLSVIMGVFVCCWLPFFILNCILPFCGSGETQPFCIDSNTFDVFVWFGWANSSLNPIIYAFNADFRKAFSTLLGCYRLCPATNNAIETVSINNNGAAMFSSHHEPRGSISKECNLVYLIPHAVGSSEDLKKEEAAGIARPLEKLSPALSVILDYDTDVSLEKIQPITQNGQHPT
# D1 agonist = activates the human D1 dopamine receptor. HEK293 T-REx D1 cells, calcium flux, agonist mode. P21728. hit rate 1% among 360,000. activation, % at 2 µM
#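 Tetracycline-induced HEK293 TREx D1 cells, force-coupled to calcium signalling, were dye-loaded with a no-wash calcium kit. Compound was pin-added after a 10 s baseline. Fluorescence was read kinetically at 1 cycle/s for 180 s, with calcium rises flagged as agonism.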
# TRHR PAM = allosteric enhancers of human TRH receptor; hit rate 0.66% among 360,000; TRHR cells, fluo-8 calcium fluorescence, EC20 TRH enhancement; AID 493056; enhancement, % at 2 µM; in the data active = enhancement above about 30%
#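 Enhancer read-out: after compound pinning and an initial kinetic agonist-mode read, an EC20 of TRH (10 nM final) was injected and fluo-8 calcium signal (Ex 480/Em 530) followed at 1 s/cycle for 100 cycles in TRHR-expressing cells.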
# TRHR agonist = TRH receptor (human) agonism; hit rate 0.18% among 360,000; TRHR cells, calcium flux fluo-8, FDSS agonist mode; activation, % at 2 µM; P34981
#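 In this calcium-flux screen, cells bearing human TRHR are dye-loaded with fluo-8, baselined for 10 cycles, then exposed to library compounds; positive kinetic calcium responses during the agonist phase mark hits, with TRH as control.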
# D1 antag = human D1 dopamine receptor antagonism | activity change, negative = inhibition, % at 10 µM | HEK293 TREx D1 cells, calcium flux, dopamine EC80; stronger effect = lower value | hit rate 3.2% among 360,000; in the data active = activity change below about -30%
#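 Tetracycline-induced HEK293 Trex D1 cells, force-coupled to calcium, dye-loaded; compounds added and read 180 s, then EC80 dopamine added and calcium flux tracked kinetically another 180 s.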
# Numbers stand for hits; – = inactive; · = no result given. The list is not random: actives were taken first. Their share in the collection is about 4.6%. Rule as the data show it, unless noted: active = activation above about 30%; inactive = the rest.
SMILES,D1 PAM,D1 agonist,TRHR PAM,TRHR agonist,D1 antag
CC(C)C(=O)NCCSc1c[nH]c2ccccc12,–,–,–,–,-87
O=C(COC(=O)CCC(=O)c1ccccc1)NNC(=O)c1ccc(Cl)cc1,–,–,–,–,–
COc1ccc(OCc2ccc(C(=O)NN)cc2)cc1,–,–,–,–,-42.4
CC(C)(C)c1ccc(C(=O)Nc2sc3c(c2C#N)CCC(C(C)(C)C)C3)cc1 (stereo unspecified),–,–,–,–,–
CCn1cc(C(=O)NCCCOC)c(=O)c2cc(S(=O)(=O)N(C)C3CCCCC3)ccc21,–,–,–,–,–
COc1ccccc1N1CCN(C2CCCN(C(=O)CCn3cncn3)C2)CC1 (stereo unspecified),–,–,–,–,–
CCN1CCN(Cc2c(O)ccc3oc(C)c(C(=O)Nc4ccc(OC)cc4)c23)CC1,–,–,–,–,–
COc1cc(C2C(C#N)=C(N)OC3=C2C(=O)CCC3)cc(OC)c1OC(=O)N1CCOCC1 (stereo unspecified),–,–,–,–,–
COc1ccc(CNc2nc(-c3ccccc3)nn2C(=O)c2cccs2)cc1,–,37,–,–,–
O=C(Nc1ccc(Br)cc1)c1ccco1,–,–,–,–,-42
COc1ccc(CN2C[C@H](C)[C@@H](CC(=O)NCc3ccccc3)C2=O)cc1,–,–,–,–,–
Cc1ccc(O)c(C(=O)c2cc(C#N)c(=O)n(-c3nccs3)c2)c1,–,331,–,–,–
Fc1ccc(-[n+]2nc(Nc3ccccc3)sc2-c2c(Cl)cccc2Cl)cc1,–,49,–,–,–
COC(=O)C1=C(C)NC2=C(C(=O)CC(c3cccs3)C2)C1c1ccsc1 (stereo unspecified),–,–,–,–,-48
COc1cc(/C=N/NC(=O)c2ccc(CSc3nc4ccccc4[nH]3)cc2)cc(OC)c1OC,–,–,–,–,-33
Cc1ccc(C(=O)CCC(=O)OCC(=O)NNC(=O)c2ccccc2Cl)cc1,–,–,32,–,–
O=[N+]([O-])c1cc2c(c(CSc3nnnn3-c3ccc(O)cc3)c1)OCOC2,–,–,–,–,-33
CCc1nc2ccccc2n1CCCCOc1cccc(C)c1,–,–,–,–,–
CC1(C)CC(=O)c2sc(NS(=O)(=O)c3ccc([N+](=O)[O-])cc3)nc2C1,–,–,–,–,–
COC(=O)c1ccc(Nc2nc(C)cc(=O)[nH]2)cc1,–,–,–,–,–
Nc1c(C(=O)Nc2cccc(Cl)c2)sc2nc3c(cc12)CN(Cc1ccccc1)CC3,–,–,33,–,–
CCC1(c2ccc(OC)cc2)NC(=O)N(CC(=O)c2ccc3c(c2)OCCO3)C1=O (stereo unspecified),–,32,–,–,–
O=C(Cn1cnc2c(cnn2-c2ccc(Cl)cc2)c1=O)N1CCN(c2ccccc2)CC1,–,–,–,–,-32
COc1ccccc1/C=C\C(=O)NCC(=O)N/N=C/c1ccc(O)cc1O,–,–,–,–,–
O=C(Nc1ccc(S(=O)(=O)N2CCOCC2)cc1)C1CCCCC1,43,–,–,–,–
SMILES,D1 PAM,D1 agonist,TRHR PAM,TRHR agonist,D1 antag
CC(C)Oc1ccc(-c2nn(-c3ccccc3)cc2/C=c2\sc3ncnn3c2=O)cc1,–,–,–,–,–
CCOc1ccccc1NC(=O)CSc1nnc2ccc(-c3ccccn3)nn12,–,–,–,–,–
Cn1c(-c2ccccc2)cnc1NCc1ccccc1,–,–,–,–,–
Cn1c(N)c(C(=O)Nc2c(Cl)cccc2Cl)sc1=S,–,–,–,–,–
CC(C)(C)OC(=O)NCCCCCc1nnc(SCC(N)=O)o1,–,–,–,–,-38.7
CCCN(CCC)c1nc(-c2ccccc2F)nc2ccccc12,–,39,–,–,–
Cc1nn(C(=O)COc2ccc(Cl)cc2)c(C)c1Sc1ccccc1,–,–,–,–,-37.0
O=C(CSc1ccc(-c2ccccn2)nn1)NCc1ccc(Cl)cc1,–,–,31.6,–,–
COc1ccc(Cn2ccnc2SCC(=O)Nc2ccccc2OC)cc1,–,–,–,–,–
O=C(O)c1ccccc1C(=O)N1CCN(c2cccc(Cl)c2)CC1,–,–,–,–,-44
Cc1cc(-c2ccc(C)c(S(=O)(=O)NCCc3ccco3)c2)on1,–,–,–,–,-33.5
CCc1ccc(-c2cc(C)no2)cc1S(=O)(=O)N1CCC(C)CC1,–,–,–,–,–
O=C(COC(=O)CCC1CCCC1)Nc1cc(S(=O)(=O)N2CCOCC2)ccc1Cl,–,–,–,–,–
C=CCNCCCCOc1ccc(OCc2ccccc2)cc1,–,45.2,–,–,–
CCOc1ccc(N2CC(c3nc4ccccc4n3CCOc3ccccc3)CC2=O)cc1 (stereo unspecified),–,–,–,–,–
O=C(CSc1ccncc1)Nc1ccc2ccccc2c1,–,–,–,–,-31
Cc1cc(/C=C(\C#N)C(=O)Nc2ccc(Cl)cc2)c(C)n1-c1ccc(N2CCOCC2)c([N+](=O)[O-])c1,–,–,–,–,–
C#CCOCCOCCOCCNc1nc(N2CCN(C(=O)CCCCCCCCCCNC(=O)[C@H](CCCCN)n3cc(C)nn3)CC2)nc(N2CCN(C(=O)CCCCCCCCCCNC(=O)[C@@H]([C@H](C)CC)n3cc(CCCCCN)nn3)CC2)n1,40,–,–,–,–
COc1ccc(NC(=O)Cn2cc(S(=O)(=O)c3ccccc3)c(=O)c3cc4c(cc32)OCO4)cc1,–,–,–,–,-47
N#CC(c1ccc(Cl)cc1)c1ncc(C(F)(F)F)cc1Cl (stereo unspecified),–,–,–,–,-51
CCOc1cc(/C=C2\SC(=S)N(C(C(=O)O)c3ccccc3)C2=O)ccc1O (stereo unspecified),–,171.7,–,–,–
COCCNC(=O)C1CC2Cn3c(nc4cc(C)c(C)cc43)C2N1C (stereo unspecified),–,–,–,–,-77.7
CCOC(=O)c1c(C)[nH]c(C)c1S(=O)(=O)N1CCCC(C(=O)N2CCN(c3ccccc3)CC2)C1 (stereo unspecified),–,–,–,–,–
Cc1ccc(NC(=O)CCCSc2ccccc2)cc1S(=O)(=O)N1CCOCC1,–,–,–,–,-40.3
O=C(/C=C/c1cn(CC(O)CN2CCCCCC2)c2ccccc12)c1ccccc1 (stereo unspecified),–,54.4,–,–,–
Cn1nc(C(=O)NC2CCCC2)c2ccccc2c1=O,–,–,–,–,–
Cc1nnc(SCc2nc3sc4c(c3c(=O)[nH]2)CCCC4)[nH]c1=O,–,–,–,–,–
O=C(Nc1ccncc1)c1ccc2ccccc2c1,–,–,–,–,-38
CN(C(=O)COC(=O)c1ccc(-c2ccc(O)cc2)cc1)C1CCS(=O)(=O)C1 (stereo unspecified),–,–,–,–,-46
